For nine targets, log2 fold change results are on record in the supplement of paper PMC10849652.

What all share (assay): log2 fold change, soluble protein after heating vs DMSO (PISA); higher = thermal stabilisation; K562 lysate, 10 uM; active = over 0.2 and 3.5 SD of the protein, either way, in both replicates (recomputed)
Compound in experiment [1]: NCC(=O)Nc1ccc(-n2nc(C(F)(F)F)cc2-c2ccc3c(ccc4ccccc43)c2)cc1
An outline of the steps:
(§1)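 K562 pellets were dounce-homogenised in PBS pH 7.4 with 1 mM MgCl2, and the crude extract at 1 mg/mL protein was treated with 10 μM compound for 30 min. Aliquots were heated for 3 min across 48°C-58°C, pooled, and brought to 0.5% NP-40 at 4°C; soluble protein was the supernatant after 21,000xg for 90 min. Soluble protein was quantified by TMTpro 16plex LC-MS/MS with channel sums equalised, and reported as log2 fold change in thermal stability against DMSO controls, with values from duplicates.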

Compound in experiment [2]: O=C(CCCCCCC(=O)Nc1ccccc1)NO [vorinostat]
An outline of the steps: as §1

Compound in experiment [3]: O=C(O)c1ccc2c(c1)nc(Nc1cccc(Cl)c1)c1ccncc12 [silmitasertib]
In outline: as §1

Compound in experiment [4]: O=C1NC(=O)C(c2cnc3ccccn23)=C1c1cn2c3c(cc(F)cc13)CN(C(=O)N1CCCCC1)CC2
In outline:
as §1

Compound in experiment [5]: c1cn2cc(-c3ccc4cn[nH]c4c3)nc(Nc3ccc(N4CCOCC4)cc3)c2n1 [entospletinib]
In outline: as §1

Targets with a hit are over-represented here; the source holds about 8,800 in all. About 0.5% of all pairs of compound and target were hits. A number with no mark means an inactive call.

Sequence of UniProt Q8IY47 (Q8IY47 whole entry, looked up): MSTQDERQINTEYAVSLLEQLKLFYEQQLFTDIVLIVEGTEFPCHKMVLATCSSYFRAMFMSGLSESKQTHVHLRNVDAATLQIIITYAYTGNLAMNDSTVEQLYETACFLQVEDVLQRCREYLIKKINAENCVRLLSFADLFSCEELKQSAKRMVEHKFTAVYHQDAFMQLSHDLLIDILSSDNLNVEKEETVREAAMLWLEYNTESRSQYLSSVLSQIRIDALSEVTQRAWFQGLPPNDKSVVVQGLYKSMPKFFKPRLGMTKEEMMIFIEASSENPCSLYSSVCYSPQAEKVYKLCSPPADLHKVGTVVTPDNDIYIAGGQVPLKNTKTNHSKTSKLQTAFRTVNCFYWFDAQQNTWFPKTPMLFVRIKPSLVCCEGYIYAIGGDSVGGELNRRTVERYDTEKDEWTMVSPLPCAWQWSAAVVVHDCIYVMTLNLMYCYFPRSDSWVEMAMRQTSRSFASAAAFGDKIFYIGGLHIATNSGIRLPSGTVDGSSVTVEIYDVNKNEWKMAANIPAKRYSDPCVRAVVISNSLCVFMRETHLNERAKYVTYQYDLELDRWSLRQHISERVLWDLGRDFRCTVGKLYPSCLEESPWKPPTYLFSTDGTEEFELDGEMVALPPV
Sequence of UniProt P78347 (P78347 whole entry, looked up): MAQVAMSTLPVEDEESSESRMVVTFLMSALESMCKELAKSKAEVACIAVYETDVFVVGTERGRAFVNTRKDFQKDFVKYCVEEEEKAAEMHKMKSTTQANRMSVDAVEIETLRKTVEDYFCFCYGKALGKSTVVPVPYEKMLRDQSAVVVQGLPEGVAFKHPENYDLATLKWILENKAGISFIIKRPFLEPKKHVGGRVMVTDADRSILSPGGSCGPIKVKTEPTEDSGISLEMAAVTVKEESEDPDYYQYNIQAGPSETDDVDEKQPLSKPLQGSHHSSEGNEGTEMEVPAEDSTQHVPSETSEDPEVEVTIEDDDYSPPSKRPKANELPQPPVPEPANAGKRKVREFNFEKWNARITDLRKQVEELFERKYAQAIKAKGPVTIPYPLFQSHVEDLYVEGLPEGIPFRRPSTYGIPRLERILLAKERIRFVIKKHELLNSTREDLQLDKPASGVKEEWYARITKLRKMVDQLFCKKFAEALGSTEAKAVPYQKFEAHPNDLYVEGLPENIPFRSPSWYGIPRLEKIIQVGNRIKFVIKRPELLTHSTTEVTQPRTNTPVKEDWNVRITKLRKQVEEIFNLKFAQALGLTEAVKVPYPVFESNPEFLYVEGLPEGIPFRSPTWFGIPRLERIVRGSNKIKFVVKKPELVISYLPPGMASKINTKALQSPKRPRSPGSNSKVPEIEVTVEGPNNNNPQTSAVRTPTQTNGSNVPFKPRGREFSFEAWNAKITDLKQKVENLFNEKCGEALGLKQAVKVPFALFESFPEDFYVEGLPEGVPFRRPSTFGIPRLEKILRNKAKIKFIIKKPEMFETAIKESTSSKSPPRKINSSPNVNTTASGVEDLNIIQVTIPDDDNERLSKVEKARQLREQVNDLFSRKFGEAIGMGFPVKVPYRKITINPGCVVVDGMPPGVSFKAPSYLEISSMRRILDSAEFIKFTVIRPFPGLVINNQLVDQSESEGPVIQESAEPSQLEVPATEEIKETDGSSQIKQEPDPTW
Sequence of UniProt Q9H079 (Q9H079 whole entry, looked up): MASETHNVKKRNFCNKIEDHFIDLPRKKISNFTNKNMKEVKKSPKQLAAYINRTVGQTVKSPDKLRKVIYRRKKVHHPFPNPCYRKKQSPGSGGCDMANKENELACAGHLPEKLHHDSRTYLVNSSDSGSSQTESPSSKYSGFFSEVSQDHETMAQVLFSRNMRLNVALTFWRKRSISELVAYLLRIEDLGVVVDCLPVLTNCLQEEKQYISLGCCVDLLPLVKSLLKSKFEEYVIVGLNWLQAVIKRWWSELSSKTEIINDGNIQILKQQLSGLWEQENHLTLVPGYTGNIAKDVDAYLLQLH
Sequence of UniProt O14979 (O14979 whole entry, looked up): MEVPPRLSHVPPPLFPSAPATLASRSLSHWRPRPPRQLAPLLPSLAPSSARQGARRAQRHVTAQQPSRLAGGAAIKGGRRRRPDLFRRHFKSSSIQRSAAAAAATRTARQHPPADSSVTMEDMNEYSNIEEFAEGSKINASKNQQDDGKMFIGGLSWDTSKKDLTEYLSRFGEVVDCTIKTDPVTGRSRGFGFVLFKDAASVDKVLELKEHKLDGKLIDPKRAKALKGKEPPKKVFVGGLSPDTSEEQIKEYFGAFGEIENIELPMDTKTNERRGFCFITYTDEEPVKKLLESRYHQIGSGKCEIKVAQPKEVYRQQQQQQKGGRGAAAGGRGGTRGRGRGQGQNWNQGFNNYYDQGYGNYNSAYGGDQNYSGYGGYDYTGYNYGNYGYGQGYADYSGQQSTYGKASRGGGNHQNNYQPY
Sequence of UniProt Q99729 (Q99729 whole entry, looked up): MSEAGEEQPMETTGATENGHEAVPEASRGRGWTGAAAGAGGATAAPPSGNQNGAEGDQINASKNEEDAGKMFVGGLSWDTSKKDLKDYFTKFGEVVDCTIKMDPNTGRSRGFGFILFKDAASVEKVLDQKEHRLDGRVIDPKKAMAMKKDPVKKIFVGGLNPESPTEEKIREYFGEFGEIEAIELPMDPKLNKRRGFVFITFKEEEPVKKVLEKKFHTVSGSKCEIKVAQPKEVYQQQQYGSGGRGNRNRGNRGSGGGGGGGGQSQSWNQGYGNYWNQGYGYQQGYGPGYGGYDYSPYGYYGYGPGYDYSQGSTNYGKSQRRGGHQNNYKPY
Sequence of UniProt Q58FG1 (Q58FG1 whole entry, looked up): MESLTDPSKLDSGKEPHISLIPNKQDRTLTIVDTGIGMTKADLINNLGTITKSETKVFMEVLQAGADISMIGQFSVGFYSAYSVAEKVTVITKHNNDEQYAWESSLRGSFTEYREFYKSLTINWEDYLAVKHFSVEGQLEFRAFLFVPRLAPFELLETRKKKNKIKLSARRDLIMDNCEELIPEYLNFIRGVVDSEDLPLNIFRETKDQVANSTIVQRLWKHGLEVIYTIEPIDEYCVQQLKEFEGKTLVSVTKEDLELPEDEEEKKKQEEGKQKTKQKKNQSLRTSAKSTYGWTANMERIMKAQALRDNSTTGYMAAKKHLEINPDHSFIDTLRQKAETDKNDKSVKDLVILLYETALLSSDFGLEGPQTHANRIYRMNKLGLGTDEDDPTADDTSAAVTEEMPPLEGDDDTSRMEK
Sequence of UniProt P11142 (P11142 whole entry, looked up): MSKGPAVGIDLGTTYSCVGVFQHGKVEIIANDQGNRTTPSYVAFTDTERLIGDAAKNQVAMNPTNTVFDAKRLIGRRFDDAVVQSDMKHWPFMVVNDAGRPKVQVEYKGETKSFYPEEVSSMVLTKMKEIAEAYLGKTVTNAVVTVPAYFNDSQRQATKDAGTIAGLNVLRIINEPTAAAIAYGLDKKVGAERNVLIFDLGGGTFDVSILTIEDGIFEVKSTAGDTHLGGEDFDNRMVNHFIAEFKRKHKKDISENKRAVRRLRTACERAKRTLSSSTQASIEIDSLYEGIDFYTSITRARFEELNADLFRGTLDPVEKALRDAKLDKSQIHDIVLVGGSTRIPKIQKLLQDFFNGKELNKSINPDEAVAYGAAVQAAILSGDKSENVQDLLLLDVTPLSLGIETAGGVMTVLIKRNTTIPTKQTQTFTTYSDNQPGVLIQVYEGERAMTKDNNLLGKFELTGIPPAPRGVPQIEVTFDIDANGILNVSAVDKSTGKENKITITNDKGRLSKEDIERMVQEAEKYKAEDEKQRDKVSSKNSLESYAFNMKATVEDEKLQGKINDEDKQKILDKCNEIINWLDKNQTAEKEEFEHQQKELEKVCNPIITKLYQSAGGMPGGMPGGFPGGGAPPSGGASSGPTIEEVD
Sequence of UniProt Q9BUE6 (Q9BUE6 whole entry, looked up): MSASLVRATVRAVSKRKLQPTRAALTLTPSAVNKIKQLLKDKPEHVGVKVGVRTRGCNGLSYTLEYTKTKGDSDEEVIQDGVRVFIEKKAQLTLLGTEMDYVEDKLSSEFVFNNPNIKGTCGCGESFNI

ISCA1 isoform 2 (UniProt Q9BUE6): the log2 fold change in experiment [1] was -0.005; in experiment [2] it was 0.043; in experiment [3], 0.015; in experiment [4], 0.004; in experiment [5], 0.071.
Take HNRNPAB isoform 3 (UniProt Q99729): the log2 fold change in experiment [1] was 0.067; in experiment [2], 0.189; in experiment [3] it was -0.01; in experiment [4], 0.008; in experiment [5], -0.019.
On to HSPA8 (UniProt P11142), for which the log2 fold change is -0.008 in experiment [1]; 0.105 in experiment [2]; -0.009 in experiment [3]; -0.011 in experiment [4]; -0.002 in experiment [5].
In the same order, the values of KATNBL1 (UniProt Q9H079) are 0.111, -0.176, -0.02, 0.144 and 0.234.
Turning to KBTBD2 (UniProt Q8IY47), the log2 fold change in experiment [1] was 0.047; in experiment [2], 0.145; in experiment [3] it was -0.039; in experiment [4] it was 0.038; in experiment [5], 0.026.
In the case of HNRNPDL (UniProt O14979), the log2 fold change in experiment [1] is -0.032; in experiment [2], 0.133; in experiment [3], -0.01; in experiment [4], 0.01; in experiment [5], 0.01.
HSP90AA4P (UniProt Q58FG1): the log2 fold change was 0.026 in experiment [1]; 0.047 in experiment [2]; -0.087 in experiment [3]; -0.047 in experiment [4]; 0.017 in experiment [5].
For GTF2I (UniProt P78347), the log2 fold change is -0.001 in experiment [1]; -0.287 (active) in experiment [2]; 0.091 in experiment [3]; -0.005 in experiment [4]; -0.017 in experiment [5].
Take HSPA8 (UniProt E9PK54): the log2 fold change in experiment [1] was 0.068; in experiment [2], -0.004; in experiment [3], -0.037; in experiment [4], -0.022; in experiment [5], 0.012.
